Our source for the Potency and outcome values is PubChem BioAssay (Tox21).

Records with an inconclusive call do not appear. Activity calls are given as the source filed them. Unless noted, calls come from the whole dose curve; as a rule, active = well fitted curve in the direction sought with a large enough effect in the repeat runs; inconclusive = weak or mixed curves; inactive = no such curve, though single readings can be large; an effect the other way counts as inactive or inconclusive.

Test [1] is described as follows: qHTS assay to identify small molecule antagonists of the glucocorticoid receptor (GR) signaling pathway - cell viability counter screen (AID 720693). Note: nearly all actives have a fitted effect of over 55% in size. Background: Quantitative high-throughput screening tests each substance at several concentrations.
Test [2] can be described thus: qHTS assay for identifying genotoxic compounds that show differential cytotoxicity against isogenic chicken DT40 cell lines with known DNA damage response pathways - wild type cell line (AID 743012). Note: nearly all actives have a fitted effect of over 60% in size. Note: potency is the fitted concentration of half-maximal effect. The method in brief: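 Quantitative HTS on parental DT40 cells: 40 h compound treatment at 37 C/5% CO2, with viability then determined by CellTiter-Glo luminescence. Values serve as the DNA repair-proficient reference for differential cytotoxicity.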

Test [3] can be described thus: qHTS assay for identifying genotoxic compounds that show differential cytotoxicity against isogenic chicken DT40 cell lines with known DNA damage response pathways - Rev3 mutant cell line (AID 743014). Note: nearly all actives have a fitted effect of over 55% in size. Note: potency is the fitted concentration of half-maximal effect.
Test [4] in a line: qHTS assay for identifying genotoxic compounds that show differential cytotoxicity against isogenic chicken DT40 cell lines with known DNA damage response pathways - Rad54/Ku70 mutant cell line (AID 743015). Note: nearly all actives have a fitted effect of over 60% in size. Note: potency is the fitted concentration of half-maximal effect.
Test [5] deals with Androgen receptor (Homo sapiens) (UniProt P10275). Description: qHTS assay to identify small molecule agonists of the androgen receptor (AR) signaling pathway using the MDA cell line (AID 743040; note: nearly all actives have a fitted effect of over 20% in size). Put shortly:
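MDA-kb2 breast carcinoma cells carrying MMTV-luciferase (responsive to AR and GR), plated 5 h then treated 16 h with compounds at 37C, 0% CO2. Read-out was ONE-Glo luminescence after 30 min at room temperature.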

Test [6] is described as follows: qHTS assay to identify small molecule antagonists of the androgen receptor (AR) signaling pathway using the MDA cell line - cell viability counter screen (AID 743041; note: nearly all actives have a fitted effect of over 45% in size; note: potency is the fitted concentration of half-maximal effect). The method in brief:
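MDA-kb2 AR-luc cells (MMTV-luciferase, AR/GR responsive) treated with compounds plus R1881 agonist for 16 h at 37C. CellTiter-Fluor added at 15.5 h; fluorescence read after 30 min in the same wells.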

Test [7] in a line: qHTS assay to identify small molecule antagonists of the androgen receptor (AR) signaling pathway - cell viability counter screen (AID 743033; note: nearly all actives have a fitted effect of over 45% in size).
In test [8] the target is Androgen receptor (Homo sapiens) (UniProt P10275). Nature of the test: qHTS assay to identify small molecule agonists of the androgen receptor (AR) signaling pathway (AID 743036; active = well fitted activation curve with a large enough effect in the signal ratio in the repeat runs, with a control signal flat, not every such curve was filed as active; the % refers to the signal ratio). The method in brief: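 HEK293 cells stably carrying a UAS-driven beta-lactamase reporter (GeneBLAzer AR-UAS-bla-GripTite) were plated at 2,000 cells/well, rested 4 h at 37C, then exposed to compounds in DMSO for 16 h. LiveBLAzer B/G FRET substrate was added for 2 h at room temperature; fluorescence read.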

The target is the same in test [9]. Nature of the test: qHTS assay to identify small molecule antagonists of the androgen receptor (AR) signaling pathway using the MDA cell line (AID 743042; note: nearly all actives have a fitted effect of over 55% in size). The method in brief: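 MDA-kb2 breast carcinoma cells carrying MMTV-luciferase (AR/GR responsive) were co-treated with compounds and the agonist R1881 for 16 h at 37C. Inhibition read as ONE-Glo luminescence; CellTiter-Fluor fluorescence measured in parallel for cytotoxicity.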

Androgen receptor (Homo sapiens), sequence (P10275 whole entry, looked up): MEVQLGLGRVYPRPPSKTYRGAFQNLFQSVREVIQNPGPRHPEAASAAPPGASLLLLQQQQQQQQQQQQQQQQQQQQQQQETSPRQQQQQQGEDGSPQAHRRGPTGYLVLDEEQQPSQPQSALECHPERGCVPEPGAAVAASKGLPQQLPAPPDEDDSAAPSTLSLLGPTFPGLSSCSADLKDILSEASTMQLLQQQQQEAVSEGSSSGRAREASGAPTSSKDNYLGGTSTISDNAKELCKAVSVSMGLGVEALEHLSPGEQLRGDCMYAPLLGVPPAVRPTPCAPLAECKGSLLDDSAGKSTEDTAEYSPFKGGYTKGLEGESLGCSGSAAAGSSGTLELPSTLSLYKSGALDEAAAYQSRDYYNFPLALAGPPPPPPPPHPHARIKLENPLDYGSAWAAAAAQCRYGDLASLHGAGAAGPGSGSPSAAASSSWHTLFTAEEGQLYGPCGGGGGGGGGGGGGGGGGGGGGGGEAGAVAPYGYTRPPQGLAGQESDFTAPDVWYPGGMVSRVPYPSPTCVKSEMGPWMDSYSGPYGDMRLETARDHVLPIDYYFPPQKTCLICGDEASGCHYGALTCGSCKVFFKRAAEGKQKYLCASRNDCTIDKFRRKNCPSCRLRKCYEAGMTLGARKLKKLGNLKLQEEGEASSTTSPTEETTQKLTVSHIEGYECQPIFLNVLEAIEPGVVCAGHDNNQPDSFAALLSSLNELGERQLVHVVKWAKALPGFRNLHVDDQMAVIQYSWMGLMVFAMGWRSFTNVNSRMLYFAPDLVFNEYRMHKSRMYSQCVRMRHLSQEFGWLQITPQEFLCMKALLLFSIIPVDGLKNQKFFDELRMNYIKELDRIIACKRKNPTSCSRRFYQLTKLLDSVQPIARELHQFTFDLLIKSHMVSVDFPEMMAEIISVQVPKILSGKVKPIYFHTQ

Consider `CN(C)CC/C=C1\c2ccccc2Sc2ccc(Cl)cc21`, for which the Potency entry in test [1] and in test [5] was “inactive” in each case. In addition, the Potency in test [2] was 3.76 µM (active); in [3] it was 16.8 µM (active); in test [4] it was 10.6 µM (active); in test [6], 27.8 µM (active).
Turning to `CC(C)Cc1ccc(CC(=O)O)cc1`, the Potency entry in test [1], in test [2], in test [3], in test [4], in test [7] and in test [6] was “inactive” each time.
Take `O=C1OC(=O)c2c(Br)c(Br)c(Br)c(Br)c21`: the Potency result in test [1], in test [2], in test [3], in test [4], in test [7] and in test [6] was “inactive” in each case.
Take `COc1cc(NS(=O)(=O)c2ccc(N)cc2)nc(C)n1`: the Potency result in test [1], in [2], in [3], in test [4], in [7] and in [6] was “inactive” each time.
`COc1cc(C(C)=O)ccc1OCCCN1CCC(c2noc3cc(F)ccc23)CC1`: the Potency entry in test [1], in test [7] and in test [6] was “inactive” each time. The Potency in test [2] was 11.9 µM (active); in [3], 18.8 µM (active); in test [4], 16.8 µM (active).
Regarding `CC(=O)NNC(C)=O`, the Potency entry in test [1], in test [2], in test [3], in test [4], in test [7] and in test [6] was “inactive” throughout.
As for `C=CC(=O)O`, the Potency entry in test [1], in [2], in test [3], in test [4], in test [7] and in [6] was “inactive” in each case.
`O=[N+]([O-])C1(Br)COCOC1`: the Potency entry in test [1] and in [6] was “inactive” throughout. For the same compound, the values for the Potency in test [2], in [3] and in [4] were 12.2 µM (active), 21.7 µM (active) and 21.7 µM (active), respectively.
On to `CCO[Si](C)(CCCOCC1CO1)OCC` (stereo not given), for which the Potency result in test [1], in test [7] and in test [6] was “inactive” each time. In addition, the Potency in test [2] was 13.7 µM (active); in test [3], 7.7 µM (active); in [4] it was 27.3 µM (active).
Take `Cc1c[nH]c2ccccc12`: the Potency result in test [1], in test [2], in test [3], in test [4], in test [7] and in test [6] was “inactive” in each case.
On to `Nc1ccc(NC(=O)c2ccc(N)cc2)cc1`, for which the Potency entry in [1], in [2], in test [3], in [7], in test [5] and in [6] was “inactive” in each case. Moreover, in test [9], the Potency result is “inactive”. Also, the compound was classed as inactive in [8].
Take `CC(C)c1ccc(C(=O)N=C(N)N)cc1S(C)(=O)=O`: the Potency entry in [1], in test [2], in test [3], in test [4], in test [7] and in test [6] was “inactive” throughout.
Take `CC(C)(C(=O)c1cccnc1)c1cccnc1`: the Potency result in [1], in test [2], in test [3], in test [4], in test [7] and in test [6] was “inactive” each time.
For `Nc1nc(-c2ccc([N+](=O)[O-])cc2)cs1`, the Potency result in test [1], in test [2], in test [3], in [4], in test [7] and in test [6] was “inactive” throughout.
As for `O=P(O)(O)Oc1ccccc1`, the Potency entry in test [1], in [2], in test [3], in [4], in [7] and in test [6] was “inactive” each time.
For the compound `CCN(CC)CCOc1ccccc1C(=O)CCc1ccccc1`, the Potency result in test [1] and in test [6] was “inactive” each time. Moreover, the Potency in test [2] was 11.9 µM (active); in test [3], 26.6 µM (active); in test [4] it was 26.6 µM (active).
Take `CC(=O)C(C)=O`: the Potency result in [1], in test [2], in test [3], in test [4], in [7] and in test [6] was “inactive” throughout.
Turning to `OCC(CO)n1cnc(-c2ccc(F)cc2)c1-c1ccnc(Oc2ccccc2)n1`, the Potency entry in test [1], in test [7] and in test [6] was “inactive” each time. Besides, the Potency in [2], in [3] and in test [4] was 68.5 µM (active) throughout.
Take `C1CCCCC1`: the Potency entry in test [1], in test [2], in test [3], in [4], in test [7] and in test [6] was “inactive” each time.
For `Cc1cc(CCC(=O)OCCOCCOCCOC(=O)CCc2cc(C)c(O)c(C(C)(C)C)c2)cc(C(C)(C)C)c1O`, the Potency result in test [1] and in test [6] was “inactive” each time. In addition, the Potency is 26.6 µM (active) in [2], 26.6 µM (active) in test [3] and 23.7 µM (active) in test [4].
In the case of `COc1ccc(C)cc1`, the Potency entry in test [1], in test [2], in test [3], in test [4], in [7] and in [6] was “inactive” in each case.
For `CC(C)COC(=O)c1ccc(O)cc1`, the Potency entry in test [1], in test [2], in test [3], in test [7] and in [6] was “inactive” throughout.
